{"source": "PubChem BioAssay AID686979", "about": "(National Center for Advancing Translational Sciences (NCATS), 2013)", "note": "Among all 420,000 compounds or so, about 50,000 (12%) were called active. Not shown: some 26% with an inconclusive outcome. For the sample, actives were picked, then their nearest neighbours and some compounds at random. Values without a mark were called inactive. Calls come from the whole dose curve; as a rule, active = well fitted inhibition curve with a large enough effect; inconclusive = small, poorly fitted or top-dose-only effect; inactive = flat fitted curve, though single readings scatter. % is set by controls: 0 for no effect and ±100 for the full control effect; potency is the fitted concentration of half-maximal effect."}
{"assay": "qHTS for Inhibitors of human tyrosyl-DNA phosphodiesterase 1 (TDP1): qHTS in cells in presence of CPT; note: nearly all actives have a fitted effect of over 55% in size", "conditions": "chicken DT40 Tdp1-/-;hTDP1 cells + 20 nM CPT, ATP luminescence, 48 h; series mostly up to 46.2 µM; activity change, negative = growth inhibition: at the top concentration", "procedure,_shortened": "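Cell growth measured by CellTiter-Glo luminescence after a minimum 48 h, 37 C compound exposure with 20 nM CPT in Tdp1-knockout DT40 cells stably expressing hTDP1, seeded 400/well; qHTS titration format.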", "units": {"activity change, negative = growth inhibition": "%"}}
{"smiles": "CCc1ccc([C@@H]2CC(=O)[C@@H]3CN(S(=O)(=O)c4ccc(C)cc4)[C@H](c4ccc(Cl)cc4)C[C@@H]3N2S(=O)(=O)c2ccc(C)cc2)cc1", "activity change, negative = growth inhibition": -4.59}
{"smiles": "O=C(NNC(=O)c1csc(-c2cccnc2)n1)Nc1ccc(Cl)cc1", "activity change, negative = growth inhibition": -15}
{"smiles": "Oc1ccc(/C=N/NC2=NCCCCC2)c(O)c1", "activity change, negative = growth inhibition": 1.13}
{"smiles": "O=C(Nc1cccc(-n2cnnn2)c1)c1cccnc1", "activity change, negative = growth inhibition": 0.855}
{"smiles": "CC(Sc1nncs1)C(=O)NCc1ccc2c(c1)OCO2", "note": "(stereo not given)", "activity change, negative = growth inhibition": 4.18}
{"smiles": "NC(N)=Nc1nc(-c2ccccc2)c2cc(Cl)ccc2n1", "Potency": "16.4 µM (active)"}
{"smiles": "O=C(OCC(=O)N1CCOCC1)c1ccc(N2CCOCC2)c([N+](=O)[O-])c1", "activity change, negative = growth inhibition": 17.7}
{"smiles": "O=C(COc1ccccc1)NCc1ccc2c(c1)CCN2C(=O)c1ccc(F)cc1", "Potency": "16.4 µM (active)"}
{"smiles": "C=CCc1cc(S(=O)(=O)c2ccc(O)c(CC=C)c2)ccc1O", "activity change, negative = growth inhibition": -21.5}
{"smiles": "COc1ccc(C)cc1S(=O)(=O)Nc1cc2c3c(c1)CCC(=O)N3CCC2", "activity change, negative = growth inhibition": -11.1}
{"smiles": "COc1ccccc1Cc1nc(-c2ccc(C)cc2)no1", "activity change, negative = growth inhibition": -29.4}
{"smiles": "O=C(NNC(=O)c1ccc2ccccc2c1)c1ccc(Cl)cc1", "activity change, negative = growth inhibition": -9.35}
{"smiles": "CC(OC(=O)c1cccc(S(=O)(=O)N2CCOCC2)c1)C(=O)NCC1CCCCC1", "note": "(stereo not given)", "activity change, negative = growth inhibition": -12.7}
{"smiles": "COc1cc(C(=O)N[C@@H](C)C(=O)NCc2ccco2)cc(OC)c1OC", "activity change, negative = growth inhibition": 29.6}
{"smiles": "O=C(C=CC(=O)Nc1ccc(F)cc1F)Nc1ccc(F)cc1F", "activity change, negative = growth inhibition": 4.15}
{"smiles": "COc1ccc(-c2nnc(SCC(=O)NC3CCCCC3)o2)cc1OC", "Potency": "20.6 µM (active)"}
{"smiles": "Cc1ccc(S(=O)(=O)c2c[nH]c3ccc(Cl)cc3c2=O)cc1", "activity change, negative = growth inhibition": 29.4}
{"smiles": "CC1(C)O[C@@H]2CC3C4C[C@H](F)C5=CC(=O)C=CC5(C)C4C(O)CC3(C)[C@]2(C(=O)CO)O1", "note": "(stereo not given in full)", "activity change, negative = growth inhibition": -14.3}
{"smiles": "COc1ccc(NC(=O)CSc2nc(SC)ns2)c(OC)c1", "activity change, negative = growth inhibition": -12.7}
{"smiles": "CC(C)[C@@H]1COC(c2cccc(C3=N[C@H](C(C)C)CO3)c2)=N1", "Potency": "20.6 µM (active)"}
{"smiles": "Oc1cccc(CCc2ccccn2)c1", "activity change, negative = growth inhibition": -10.9}
{"smiles": "COc1ccc(-c2nnc(SCC(=O)c3ccco3)n2-c2ccccc2)cc1", "activity change, negative = growth inhibition": 3.76}
{"smiles": "CC(C)(C)c1ccc(C(=O)NCCn2c(N)c(C#N)c3nc4ccccc4nc32)cc1", "Potency": "23.1 µM (active)"}
{"smiles": "COC(=O)c1ccc(CNC(=O)c2ccc3oc(C(C)C)nc3c2)cc1", "activity change, negative = growth inhibition": -27.4}
{"smiles": "COc1ccc(NC(=O)COC(=O)c2ccc(NS(=O)(=O)/C=C/c3ccccc3)cc2)cc1", "activity change, negative = growth inhibition": 15.2}
{"smiles": "O=C(CN1C(=O)NC2(CCc3ccccc32)C1=O)NC1CCCCC1", "note": "(stereo not given)", "activity change, negative = growth inhibition": 1.78}
{"smiles": "Cc1ccc2nc(NC(=O)c3nc(SCc4ccccc4F)ncc3Cl)sc2c1", "activity change, negative = growth inhibition": 4.39}
{"smiles": "CCOc1ccc(-n2c(C)nc3c(cnn3-c3ccc(C)cc3)c2=O)cc1", "Potency": "5.17 µM (active)"}
{"smiles": "O=c1c(Cl)c(NC2CC2)cnn1-c1ccccc1", "activity change, negative = growth inhibition": -3.31}
{"smiles": "CCN1CCN(CC(=O)c2cc(OC)c(OC)c(OC)c2)CC1", "activity change, negative = growth inhibition": -1.2}
{"smiles": "CCCCn1nnnc1C1(C)CCC(=O)N1Cc1ccc(OC)c(OC)c1", "note": "(stereo not given)", "activity change, negative = growth inhibition": -11.6}
{"smiles": "CCOc1ccc(C2C(C(=O)Nc3ccc(Cl)cc3)=C(C)Nc3nc(C(F)(F)F)nn32)cc1", "note": "(stereo not given)", "Potency": "13 µM (active)"}
{"smiles": "COc1ccc(-c2nn(-c3ccccc3)cc2/C=C\\C(=O)Nc2ccc(C(=O)O)cc2)cc1", "Potency": "23.1 µM (active)"}
{"smiles": "Cc1ccc(-n2cnc3ncnc(-c4ccccc4)c32)cc1", "activity change, negative = growth inhibition": 24.9}
{"smiles": "COC(=O)c1ccc(N2CCOCC2)c(NC(=O)c2ccc(Br)o2)c1", "activity change, negative = growth inhibition": 0.879}
{"smiles": "COc1ccc2c(c1)c1ncn(Cc3ccccn3)c(=O)c1n2C", "activity change, negative = growth inhibition": -5.08}
{"smiles": "COC(=O)c1cn(CC(=O)NCc2cccs2)c2ccccc12", "activity change, negative = growth inhibition": -11}
{"smiles": "O=C(Nc1ccccc1C(=O)Nc1ccncc1)c1ccc([N+](=O)[O-])cc1", "activity change, negative = growth inhibition": -1.72}
{"smiles": "O=C(C[C@@H]1C/C=C\\CCC(=O)OC[C@@H]2CCCN2C1=O)NCCO", "activity change, negative = growth inhibition": 0.104}
{"smiles": "Cc1cc(S(=O)(=O)NCC(C)C)ccc1OCC(=O)NC1CC1", "activity change, negative = growth inhibition": -1.97}
{"smiles": "CCN(CC)c1ccc(NC(=O)CN2C(=O)c3cccnc3Oc3ccc(Cl)cc32)c(C)c1", "Potency": "9.2 µM (active)"}
{"smiles": "C/C=C/c1ccc(OCC(=O)OCC(=O)Nc2c(C)nn(-c3ccccc3)c2C)c(OC)c1", "activity change, negative = growth inhibition": -0.721}
{"smiles": "COC(=O)c1cccc(N(CC(=O)NCC2CCCO2)C(=O)CCC(=O)Nc2cc(C)on2)c1", "note": "(stereo not given)", "activity change, negative = growth inhibition": 12.7}
{"smiles": "CC1=C(N2CCN(c3ncccn3)CC2)CCC1=O", "activity change, negative = growth inhibition": -1.99}
{"smiles": "COc1ccccc1C(=O)NCC(=O)OCC(=O)Nc1nnc(-c2ccccc2)o1", "activity change, negative = growth inhibition": -2.33}
{"smiles": "O=C(c1ccc(F)cc1)c1cn(Cc2ccc(F)cc2)c2cc3c(cc2c1=O)OCCO3", "activity change, negative = growth inhibition": -15.9}
{"smiles": "COc1ccc(OC)c(C(C)NC(=S)Nc2ccc(S(=O)(=O)Nc3ncccn3)cc2)c1", "note": "(stereo not given)", "activity change, negative = growth inhibition": 3.28}
{"smiles": "C=CCn1cc(C(=O)NCc2ccc(Cl)cc2)c(=O)c2cc(S(=O)(=O)N(CC)CC)ccc21", "Potency": "20.6 µM (active)"}
{"smiles": "CCCCC(=O)Nc1c2c(nn1-c1ccc([N+](=O)[O-])cc1)CS(=O)(=O)C2", "activity change, negative = growth inhibition": 1.47}
{"smiles": "CCOC(=O)CC1(NC(=O)c2cc(COc3cncc(Cl)c3)on2)CCCCC1", "Potency": "23.1 µM (active)"}
